GALR2 ag = GALR2 receptor agonists, primary screen, cell-based | AID 803, 2007 | 0.48% of 140,000 active | activation, % (test concentration not listed) | GALR2-expressing cells, agonist activation read-out | Galanin receptor type 2 (Homo sapiens), O43603; in the data active = activation above about 5%, passing the limit was not always enough
Target sequence (O43603 whole entry, looked up): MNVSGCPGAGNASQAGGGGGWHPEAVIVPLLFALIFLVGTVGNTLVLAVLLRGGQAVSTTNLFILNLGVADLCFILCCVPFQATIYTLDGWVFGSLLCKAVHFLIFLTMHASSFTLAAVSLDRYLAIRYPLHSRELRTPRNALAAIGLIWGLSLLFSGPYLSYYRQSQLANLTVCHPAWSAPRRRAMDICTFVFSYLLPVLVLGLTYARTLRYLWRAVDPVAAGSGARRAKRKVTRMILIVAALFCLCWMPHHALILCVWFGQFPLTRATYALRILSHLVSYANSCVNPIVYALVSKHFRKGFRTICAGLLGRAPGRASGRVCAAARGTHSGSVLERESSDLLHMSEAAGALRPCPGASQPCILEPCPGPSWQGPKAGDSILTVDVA
Phagocytosis inh = inhibitors of macrophage phagocytosis, primary screen, imaging, J774A.1 cells, IgG beads; J774A.1 macrophage IgG-bead phagocytosis; inhibition, % at 5 µM; 0.07% of 110,000 active; AID 1029, 2008;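 active = inhibition above the mean of the plate negative controls plus 5 SD, cut at about 13% in these data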;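 also: phagocytic index as fraction of beads internalized from green versus red external bead signal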
S1P2 antag = human S1P2 receptor antagonists, primary screen, cell-based | inhibition, % at 5 µM | AID 736, 2007 | cell-based S1P2 antagonist assay, inhibition at 5 uM | Sphingosine 1-phosphate receptor 2 (Homo sapiens), O95136 | 0.21% of 97,000 active; in the data active = inhibition above about 45%;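 also: CRE beta-lactamase reporter cells expressing human S1P2 stimulated with S1P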
GALR2 blocker = GALR2 antagonists in receptor-expressing cells, primary screen; antagonist mode; inhibition, % at 4 µM; 0.39% of 140,000 active;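 also: cells stimulated with galanin 1-16 at roughly its EC80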
S1P2 ag = S1P2 receptor agonists, primary screen, cell-based; 0.46% of 97,000 active; activation, % at 4.5 µM; S1P2-expressing cell line, agonist reporter read-out; AID 729, 2007; in the data active = activation above about 16%
GALR2 agon conf = GALR2 agonists, retest of hits, confirmation, cell-based; activation, % at 5.6 µM; GALR2-expressing cells, agonist activation; 10% of 460 active; AID 864, 2007; shares compounds with GALR2 ag; in the data active = activation above about 8.4%
BLA activ ctr = activators of NFAT-driven beta-lactamase reporter, confirmation, counter-screen for GALR2 agonist project, CHO NFAT-bla cells, FRET readout. activation, % at 5.6 µM. shares compounds with GALR2 ag. 10% of 460 active. beta-lactamase FRET activation;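 active = activation above the screen-wide mean activation plus 3 SD, cut at about 8% in these data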
GALR2 ant conf = GALR2 antagonists, retest of hits, confirmation, cell-based; 60% of 480 active; shares compounds with GALR2 blocker; AID 866, 2007; GALR2-expressing cells, antagonist mode, inhibition; inhibition, % at 4 µM;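 also: cells stimulated with galanin at about its EC80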
BLA inhib ctr = inhibitors of NFAT-driven beta-lactamase reporter, confirmation, counter-screen for GALR2 antagonist project, CHO NFAT-bla cells, FRET readout | 36% of 480 active | shares compounds with GALR2 blocker | thapsigargin-stimulated | inhibition, % at 4.2 µM;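 active = inhibition above the mean inhibition across tested compounds plus 3 SD, cut at about 27% in these data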
Of the large screens only hits and unclear results are named; the others gave an inactive call (follow-up assays come after a bar, where shown). An excerpt weighted towards active compounds, which were near 1.3% of everything screened. Rule as the data show it, unless noted: active = inhibition above about 27%; inactive = the rest.

Cc1cc(C)n2nc(CC(=O)NCc3ccc(F)cc3)nc2n1	none (no result: S1P2 antag, S1P2 ag)
O=C(CC1Nc2ccccc2NC1=O)Nc1cc(Cl)cc(Cl)c1 (configuration not stated)	GALR2 ag 13 | GALR2 agon conf 12 | BLA activ ctr 9.9
Cc1cccc2nc(CSc3nc4[nH]ncc4c(=O)n3-c3ccccc3Cl)cc(=O)n12	none (no result: S1P2 antag, S1P2 ag)
CCCN1CCC(NC(=O)Nc2ccccc2C(=O)OC)CC1	none
Cc1nn(C)c(C(=O)N/N=C/c2ccc(C(F)(F)F)cc2)c1[N+](=O)[O-]	none (no result: S1P2 antag, S1P2 ag)
COc1ccc2c(c1OC)C(=O)N1N=C(c3ccc(Cl)cc3)CC21 (configuration not stated)	none (no result: S1P2 antag, S1P2 ag)
CCc1ccc(Nc2nnc(SCC(=O)Nc3cccnc3Cl)s2)cc1	none (no result: S1P2 antag, S1P2 ag)
COC(=O)c1c(-c2ccccc2)csc1NC(=O)c1c(-c2ccccc2)noc1C	none (no result: S1P2 antag, S1P2 ag)
CCSCCc1nnc(NC(=O)Nc2cccc(C(F)(F)F)c2)s1	none (no result: S1P2 antag, S1P2 ag)
Cc1cccc(CSc2cccc3cccnc23)c1	GALR2 blocker 29 (no result: Phagocytosis inh) | GALR2 ant conf inactive | BLA inhib ctr inactive
CCOC(=O)N1CCN(C(=O)c2ccc(NC(=O)c3ccc(C)cc3)cc2)CC1	GALR2 blocker 28 | GALR2 ant conf 30 | BLA inhib ctr inactive
CN(/N=C\c1ccc(O)c(O)c1)c1nc(-c2ccccc2)cc(-c2ccccc2)n1	GALR2 blocker 47 (no result: S1P2 antag, S1P2 ag) | GALR2 ant conf 64 | BLA inhib ctr 81
COc1ccc(NC(=O)COc2ccccc2)c(OC)c1	GALR2 ag 16 | GALR2 agon conf inactive | BLA activ ctr inactive
Cc1ccc(S(=O)(=O)Nc2cccc3cccnc23)cc1	none
N#Cc1ccc(-c2ccccc2)nc1SCC(=O)c1cc2ccccc2oc1=O	GALR2 blocker 38 | GALR2 ant conf inactive | BLA inhib ctr inactive
O=C(COC(=O)CC(c1ccccc1)c1ccccc1)Nc1c(F)cccc1F	none (no result: S1P2 antag, S1P2 ag)
CCCn1c(SCc2ccon2)nc2ccccc2c1=O	none
Cc1nnc(SCC(=O)Nc2cccc(S(=O)(=O)N(C)c3ccccc3)c2)s1	GALR2 blocker 32 (no result: S1P2 antag, S1P2 ag) | GALR2 ant conf 35 | BLA inhib ctr inactive
O=C(CSc1nnc(-c2ccncc2)o1)Oc1ccccc1	none
Cc1ccc(NCCC#N)cc1C	none (no result: S1P2 antag, S1P2 ag)
Brc1ccc(-c2ccc(/C=N/Nc3nc4ccccc4[nH]3)o2)cc1	GALR2 ag 23, GALR2 blocker 29 (no result: S1P2 antag, S1P2 ag) | GALR2 agon conf 9.5 | BLA activ ctr 17 | GALR2 ant conf inactive | BLA inhib ctr inactive
COC(=O)C1=C(COc2ccc(C=O)cc2OC)NC(=O)NC1c1cc(C)ccc1C (configuration not stated)	none (no result: S1P2 antag, S1P2 ag)
COc1ccccc1NC(=O)COc1ccccc1	none
O=C(CNC(=O)c1ccc(Cl)cc1)NCC(F)(F)F	none (no result: S1P2 antag, S1P2 ag)
CC(=O)Nc1ccccc1OCC(=O)c1cc(C)n(Cc2cccs2)c1C	GALR2 blocker 39 (no result: S1P2 antag, S1P2 ag) | GALR2 ant conf 51 | BLA inhib ctr inactive
O=C(CC1NC(=O)NC1=O)Nc1ccc(Cl)cc1 (configuration not stated)	none
CCCCN1C(=O)Cc2c1nc(N)c1c(N)nc(N(CCC)CCC)c(C#N)c21	none
O=C(Nc1ccc(-c2nc3ncccc3o2)cc1)c1ccco1	none
COc1ccc(O)c(/C=N/NC(=S)Nc2cccc(S(=O)(=O)N(C)C)c2)c1	GALR2 blocker 35 (no result: S1P2 antag, S1P2 ag) | GALR2 ant conf inactive | BLA inhib ctr inactive
O=S(=O)(Nc1cc(Sc2cccc3cccnc23)c(O)c2ccccc12)c1ccccc1	GALR2 blocker 31 (no result: S1P2 antag, S1P2 ag) | GALR2 ant conf inactive | BLA inhib ctr inactive
COC(=O)/C(=C/Nc1ccc(O)cc1)[N+](=O)[O-]	none | GALR2 agon conf inactive | BLA activ ctr inactive
Cc1nn(-c2ccccc2)c(Cl)c1/C=N/O	none (no result: S1P2 antag, S1P2 ag)
CC1CCCCN1c1nnc(NC(=O)c2cc(-c3ccc(Br)cc3)on2)s1 (configuration not stated)	none
CSc1nc(C)c(Cl)c(C)c1C#N	none (no result: S1P2 antag, S1P2 ag)
O=C(/C=C/c1cccnc1)c1ccc(NC(=O)c2cccc(Br)c2)cc1	none
CCn1c2ccccc2c2cc(NC(=O)c3cc(OC)c(OC)c(OC)c3)ccc21	GALR2 blocker 29 (no result: Phagocytosis inh) | GALR2 ant conf 43 | BLA inhib ctr 67
Clc1cccc(Cl)c1/C=C/c1nc2ccccc2[nH]1	GALR2 blocker 27 | GALR2 ant conf 29 | BLA inhib ctr inactive
O=C(NC1CCCCC1)C(c1ccc(Cl)cc1)N1CCC2(CC1)OCCO2 (configuration not stated)	GALR2 ag 11 | GALR2 agon conf inactive | BLA activ ctr inactive
CCOc1ccc(S(=O)(=O)Nc2ccccc2C(=O)NCC2CCCO2)cc1 (configuration not stated)	none
O=C1c2cccc3c(O)ccc(c23)C(=O)N1Cc1ccccc1	none
CCOc1ccccc1N=c1oc2cc(O)ccc2cc1C(=O)NCC1CCCO1 (configuration not stated)	GALR2 ag 66, S1P2 ag 18 | GALR2 agon conf inactive | BLA activ ctr inactive
COc1cc(/C=N/Nc2ncnc3sc4c(c23)CCC4)ccc1O	none (no result: S1P2 antag, S1P2 ag)
COc1ccc(OC)c(Nc2nc(N)nc(CSc3nnc(N)s3)n2)c1	GALR2 ag 17 | GALR2 agon conf inactive | BLA activ ctr inactive
C/C(=N\Nc1ccc([N+](=O)[O-])cc1)c1cccc(N)c1	GALR2 blocker 30 (no result: Phagocytosis inh) | GALR2 ant conf 31 | BLA inhib ctr inactive
CC1=C/C(=N\OS(=O)(=O)c2ccccc2)C(C(C)C)=CC1=O	GALR2 ag 9.6, GALR2 blocker 47 (no result: S1P2 antag, S1P2 ag) | GALR2 agon conf 11 | BLA activ ctr inactive | GALR2 ant conf 52 | BLA inhib ctr 29
COC(=O)C(C(=O)OC)C(C[N+](=O)[O-])c1ccc(O)c(OC)c1 (configuration not stated)	none (no result: S1P2 antag, S1P2 ag)
Cc1cccc(C(=O)Nc2ccc(C(=O)/C=C/c3cccnc3)cc2)c1	GALR2 blocker 31 (no result: S1P2 antag, S1P2 ag) | GALR2 ant conf 32 | BLA inhib ctr inactive
O=C(CCCn1c(=S)[nH]c2cc3c(cc2c1=O)OCO3)N1CCc2ccccc2C1	GALR2 blocker 28 (no result: Phagocytosis inh) | GALR2 ant conf inactive | BLA inhib ctr inactive
CCOC(=O)C1=C(O)c2ccccc2C(=O)/C1=C\c1ccc(C)cc1	GALR2 blocker 30 (no result: S1P2 antag, S1P2 ag) | GALR2 ant conf inactive | BLA inhib ctr inactive
c1cnc2c(c1)ccc1cccnc12	GALR2 blocker 36 (no result: Phagocytosis inh, S1P2 antag, S1P2 ag) | GALR2 ant conf 48 | BLA inhib ctr inactive

Compound activity (PubChem)
